Consider 16 compounds from PubChem BioAssay (NCI).

Test systems include T-47D breast; BT-549 breast; MDA-MB-435 melanoma; SW-620 colon; MCF7 breast; HCT-116 colon; HCC-2998 colon; KM12 colon.
Holding throughout (assay): NCI-60 one-dose screen, 48 h (100 = growth as untreated, 0 = no growth, -100 = all killed)
Holding throughout (settings): 10 µM unless noted

Compounds without any hit were thinned out: in the full panel of roughly 83,000, 20% have a hit.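 Assay: single dose, 48 h. Readout: percent growth (0 = no net growth; negative = cell death). Active: <10.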 Values without a mark were called inactive. Activity calls are given as the source filed them.

As to `COCCCNc1nc(NC(=O)c2ccc(F)cc2C)cc(-c2cccnc2)n1`, the growth in the assay with T-47D breast is 89.4%; in the assay with BT-549 breast, 103%; in the assay on MDA-MB-435 melanoma, 103%; with SW-620 colon it was 109%; in the assay on MCF7 breast it was 103%; with HCT-116 colon, 101%. Moreover, the growth with HCC-2998 colon is 103%; in the assay on KM12 colon it was 104%.

Turning to `O=C1Nc2ccc(Br)cc2C12CC(c1ccccc1)=NN2` (stereo not drawn), the growth is 71.6% with T-47D breast; 47.8% in the assay on BT-549 breast; -21.1% (active) with MDA-MB-435 melanoma; 18.6% in the assay with SW-620 colon; 18.3% in the assay on MCF7 breast; 22.9% in the assay with HCT-116 colon. The values for the growth in the assay with HCC-2998 colon and with KM12 colon were 75.2% and 30.6%, respectively.

As for `CCN1CCN(Cc2ccc(NC(=O)Nc3nc4ccc(Oc5ccnc(C(=O)NC)c5)cc4s3)cc2C(F)(F)F)CC1`, the growth with T-47D breast was -27.9% (active); in the assay with BT-549 breast it was -69.1% (active); with MDA-MB-435 melanoma, -36.5% (active); in the assay with SW-620 colon, -52.7% (active); with MCF7 breast it was -39.3% (active); in the assay on HCT-116 colon it was -66.1% (active). Also, the growth in the assay on HCC-2998 colon was -33.6% (active); in the assay on KM12 colon, -61.6% (active).

`COc1ccc(Cl)cc1Nc1nc(C(F)(F)F)ccc1C(=O)N/N=C/c1cccnc1`: the growth was 46.9% in the assay with T-47D breast; 47.1% in the assay on BT-549 breast; 58.4% in the assay with MDA-MB-435 melanoma; 47.5% with SW-620 colon; 33.3% in the assay on MCF7 breast; 43.2% in the assay on HCT-116 colon. The growth was 53.6% with HCC-2998 colon and 59.5% in the assay on KM12 colon.

With `Oc1ccc(Nc2nccc(-c3ccc4ccccc4c3)n2)cc1`, the growth with T-47D breast was 48.7%; in the assay with BT-549 breast, 48.2%; in the assay with MDA-MB-435 melanoma, 8.01% (active); in the assay with SW-620 colon, 31.8%; in the assay on MCF7 breast, 20.2%; with HCT-116 colon, 23.2%. Further, the values for the growth in the assay with HCC-2998 colon and in the assay on KM12 colon were 60.4% and 27.4%, respectively.

Turning to `CCN(CC)Cc1cc(Nc2c3ccccc3nc3cc(Cl)ccc23)ccc1O`, the growth with T-47D breast is -68.2% (active); in the assay on BT-549 breast, -58% (active); in the assay with MDA-MB-435 melanoma it was -92.7% (active); in the assay on SW-620 colon, -41% (active); with MCF7 breast, -60.7% (active); with HCT-116 colon, -43% (active). The results for the growth in the assay with HCC-2998 colon and with KM12 colon were -100% (active) and -30% (active), respectively.

As to `COc1cc(-c2c3c(nc4c2c(C)nn4-c2ccccc2)-c2ccccc2C(=O)C3=O)cc(OC)c1OC`, the growth is 72.4% with T-47D breast; 68.4% in the assay with BT-549 breast; -0.815% (active) in the assay with MDA-MB-435 melanoma; 86.2% with SW-620 colon; 57.7% in the assay on MCF7 breast; 51.5% in the assay with HCT-116 colon. Moreover, the growth with HCC-2998 colon was 71.1%; in the assay with KM12 colon, 80.8%.

Regarding `NS(=O)(=O)c1ccc(Nc2nc3n[nH]c(Nc4ccccc4)c3c(=O)[nH]2)cc1`, the growth with T-47D breast was 87.3%; in the assay on BT-549 breast, 99.1%; in the assay with MDA-MB-435 melanoma it was 103%; in the assay on SW-620 colon it was 104%; with MCF7 breast, 98.5%; in the assay with HCT-116 colon, 112%. For the same compound, the values for the growth in the assay on HCC-2998 colon and in the assay on KM12 colon were 112% and 100%, respectively.

With `C#Cc1nc2ccccc2c(=O)[nH]1`, the growth is -30.6% (active) in the assay with T-47D breast; -61.2% (active) with BT-549 breast; -58.2% (active) in the assay on MDA-MB-435 melanoma; -63.7% (active) with SW-620 colon; -25% (active) in the assay with MCF7 breast; -64.2% (active) in the assay on HCT-116 colon. Further, the growth with HCC-2998 colon was -41.1% (active); with KM12 colon it was -65.7% (active).

Regarding `O=C1c2cccnc2C(=O)c2c1c(C(=O)OCCN1CCOCC1)c1ccccn21`, the growth in the assay with T-47D breast is 9.37% (active); in the assay with BT-549 breast, -13.3% (active); in the assay with MDA-MB-435 melanoma it was -36% (active); in the assay on SW-620 colon, 6.61% (active); in the assay with MCF7 breast, -45.9% (active); with HCT-116 colon, -1.07% (active). Moreover, the results for the growth in the assay with HCC-2998 colon and in the assay on KM12 colon were 10.7% and 22.2%, respectively.

Take `CC/C(Cc1ccccc1)=C(/c1ccc(O)cc1)c1ccc(OCCN2CCCC2)cc1`: the growth in the assay with T-47D breast is -25.2% (active); in the assay on BT-549 breast, 44.7%; in the assay on MDA-MB-435 melanoma, -100% (active); in the assay with SW-620 colon it was -78.4% (active); with MCF7 breast, -67.7% (active); in the assay on HCT-116 colon, -87.1% (active). The results for the growth with HCC-2998 colon and with KM12 colon were -90.9% (active) and -75.4% (active), respectively.

Consider `O=C(/C=C\c1ccc2ccccc2n1)c1cc(Cl)ccc1O`, for which the growth is 28.3% in the assay with T-47D breast; 71.5% with BT-549 breast; 51.8% in the assay with MDA-MB-435 melanoma; 29% in the assay with SW-620 colon; 27.9% with MCF7 breast; 48.6% in the assay on HCT-116 colon. In addition, the growth with HCC-2998 colon is 84.4%; in the assay on KM12 colon, 74.2%.

As for `CC[C@H](Nc1nc(N)nc(C)c1C#N)c1nc2cccc(NCc3ccc(C(=O)NO)cc3)c2c(=O)n1-c1ccccc1`, the growth in the assay with T-47D breast was -8.21% (active); in the assay on BT-549 breast, 20.9%; with MDA-MB-435 melanoma, -1.57% (active); in the assay with SW-620 colon, -16.4% (active); in the assay with MCF7 breast, 5.7% (active); with HCT-116 colon, -50.5% (active). In addition, the growth with HCC-2998 colon is 28.3%; with KM12 colon, 0.659% (active).

Take `COCCCN=C(N)c1ccc(NC(=O)c2ccc(C(=O)Nc3ccc(C(N)=NCCCOC)cc3)cc2)cc1`: the growth in the assay on T-47D breast was 108%; with BT-549 breast it was 78.6%; in the assay on MDA-MB-435 melanoma, 88.4%; in the assay on SW-620 colon it was 106%; with MCF7 breast, 109%; with HCT-116 colon, 79.7%. Further, the values for the growth in the assay with HCC-2998 colon and with KM12 colon were 116% and 132%, respectively.

Turning to `O=C1C=CC(=O)N1c1ccc(Cc2ccc(N3C(=O)C=CC3=O)cc2)cc1`, the growth with T-47D breast was 89.8%; in the assay with BT-549 breast, 95.8%; with MDA-MB-435 melanoma, 104%; in the assay on SW-620 colon, 110%; with MCF7 breast, 89.5%; in the assay with HCT-116 colon, 89%. In addition, the growth with HCC-2998 colon was 102%; in the assay with KM12 colon, 100%.

Turning to `CC[C@]12C=CCN3CC[C@@]4(c5ccc(OC)cc5N(C)[C@H]4[C@@](O)(C(=O)OC)[C@@H]1OC(=O)CCC(=O)N[C@@H](Cc1c[nH]c4ccccc14)C(=O)OC)[C@@H]32`, the growth is 67.8% with T-47D breast; 115% with BT-549 breast; 95.3% in the assay on MDA-MB-435 melanoma; 96.4% in the assay with SW-620 colon; 90% with MCF7 breast; 100% in the assay with HCT-116 colon. Besides, the growth was 70.6% with HCC-2998 colon and 106% with KM12 colon.
